CDC25B-CDK2 inh – human CDC25B-CDK2/CyclinA binding inhibition | HTRF CDC25B-CDK2/CyclinA binding, anti-His/anti-Flag; hits give high values | 94,000 tested, 0.72% active | P30305+P24941 | z-score (concentration not given with the values); in the data active = z-score above about 3.2
HIV TAR-Tat – HIV-1 TAR-Tat binding disruption; HIV-1 TAR RNA, Tat peptide displacement FRET; hits give high values; z-score (no concentration beside the values); 100,000 tested, 0.6% active; AID 1259389; active = z-score of 3 or more in at least 2 runs
Of the large screens only hits and unclear results are named; the others gave an inactive call. A selection: hits, their analogues and other compounds. The true share with any hit is near 0.86%.

COc1ccc(C2CC(=O)N3CN(Cc4ccco4)CSC3=C2C#N)c(OC)c1 (stereo not drawn)	CDC25B-CDK2 inh 5.9
COc1ccc(N2CSC3=C(C#N)C(c4ccc(Br)cc4)CC(=O)N3C2)c(OC)c1 (stereo not drawn)	none
Clc1ccc(OCCn2c(C3CCCO3)nc3ccccc32)cc1 (stereo not drawn)	none
Cc1occc1-c1nnc(SCC(=O)Nc2ccc(Cl)cc2)o1	CDC25B-CDK2 inh 10
COc1ccccc1/C=C/c1nc(C#N)c(N2CCNCC2)o1	CDC25B-CDK2 inh 9.6
BrC=C=CCN(CC=C=CBr)Cc1ccccc1	CDC25B-CDK2 inh 4.3 (no result: HIV TAR-Tat)
Fc1ccc(OCc2nc(-c3ccc4c(c3)nnn4C3CCCC3)no2)cc1	none (no result: CDC25B-CDK2 inh)
N#Cc1nc(-c2ccc(S(=O)(=O)N3CCc4ccccc4C3)cc2)oc1NCCCn1ccnc1	CDC25B-CDK2 inh 11
CC1=C(C(=O)OC(C)C)C(c2ccncc2)c2c(nc(SCC(C)C)[nH]c2=O)N1 (stereo not drawn)	none
Cc1ccc2c(c1)N(CCO)/C(=C/c1sc3ccccc3[n+]1C)S2	none
Cc1cc(C)nc(SN=C2C=C(Cl)C(=O)C(Cl)=C2)n1	CDC25B-CDK2 inh 15.5 (no result: HIV TAR-Tat)
O=c1cnnc(Nc2ccc3c(c2)OCCO3)[nH]1	none
Cc1cccc(N2CSC3=C(C#N)C(c4ccccc4Cl)CC(=O)N3C2)c1 (stereo not drawn)	none
CCOc1ccc(CNS(=O)(=O)c2ccc(-c3cc(C)no3)s2)cc1OC	none (no result: CDC25B-CDK2 inh)
Cn1c(=O)c2cc3cc(Cl)ccc3nc2c2c(=O)n(-c3ccccc3)c(=O)n(-c3ccccc3)c21	none (no result: HIV TAR-Tat)
CC1CCCN(c2cc(NC(C)C)c3c4c(onc24)-c2ccccc2C3=O)C1 (stereo not drawn)	none
COCCN1CCn2c(nc3cc(Nc4nnc(C)c5ccccc45)ccc32)C1	CDC25B-CDK2 inh 14.2
CC1(C)OC2C(CSC#N)OC(n3cnc4c(=O)[nH]cnc43)C2O1 (stereo not drawn)	none (no result: HIV TAR-Tat)
c1ccc(CNc2cc(-c3ccccc3)nc3nncn23)cc1	CDC25B-CDK2 inh 4.61
O=C(Nc1sc2c(c1C(=O)NCc1ccco1)CCCC2)c1csnn1	none
CCN1CCN(CCCNC(=O)c2cc3n(n2)CC(C)(C(=O)NC2CCCC2)N(C)C3=O)CC1 (stereo not drawn)	none (no result: CDC25B-CDK2 inh)
OCCNC(=S)Nc1ccc2nc3c4ccccc4c4ccccc4c3nc2c1	CDC25B-CDK2 inh 21 (no result: HIV TAR-Tat)
CCOC(=O)c1sc(=S)n(-c2ccc(F)c(F)c2)c1N	HIV TAR-Tat 17 (no result: CDC25B-CDK2 inh)
CCOc1cc(C2CC(=O)Nc3nc(SCc4ccccc4C)[nH]c(=O)c32)ccc1O (stereo not drawn)	none
CCOc1ccc(S(=O)(=O)[C@H]2CS(=O)(=O)C[C@@H]2NCc2ccc3c(c2)OCO3)cc1	none
CCCCOC(=O)c1c(N)n(-c2ccccc2OC)c2nc3ccccc3nc12	none (no result: HIV TAR-Tat)
Cc1ccc(N2C(=O)c3ccccc3C2Nc2cccnc2)nc1 (stereo not drawn)	CDC25B-CDK2 inh 12
CSc1ccc(C2CC(=O)N3CN(c4ccccc4)CSC3=C2C#N)cc1 (stereo not drawn)	CDC25B-CDK2 inh 4.1
CC(C)Nc1cc(N2CCN(C)CC2)c2noc3c2c1C(=O)c1ccccc1-3	HIV TAR-Tat 9.65
O=c1c(N2CCN(c3ccccc3Cl)CC2)csc2ccc(F)cc12	none (no result: CDC25B-CDK2 inh)
CCc1ccc(C2c3c(-c4cc(C)ccc4O)n[nH]c3C(=O)N2Cc2ccco2)cc1 (stereo not drawn)	none
Cc1cc2n(n1)CCCN2C(=O)CCC(=O)NCCCOC(C)C	HIV TAR-Tat 4.3 (no result: CDC25B-CDK2 inh)
O=[N+]([O-])c1cccc(-c2noc(-c3sc4ccccc4c3Cl)n2)c1	none (no result: HIV TAR-Tat)
CN(C(=O)CSc1nc(-c2ccc3c(c2)OCO3)nc2cc(=O)[nH]n12)c1ccccc1	none (no result: CDC25B-CDK2 inh)
O=C1CC(c2nc3ccccc3n2Cc2ccc(F)cc2)CN1Cc1ccccc1 (stereo not drawn)	none
N#CC1=C2SCN(Cc3ccccc3)CN2C(=O)CC1c1cccs1 (stereo not drawn)	CDC25B-CDK2 inh 5.21
Cc1cc(Cl)ccc1OCc1cc(=O)n2c(-c3ccccc3)csc2n1	none
Cc1c(C(=O)O)sc2ncnc(NCCc3ccco3)c12	none (no result: CDC25B-CDK2 inh)
CC1=C(C(=O)OCC(C)C)C(c2cc3c(cc2Br)OCO3)CC(=O)N1 (stereo not drawn)	none
O=C1c2ccccc2-c2onc3c(N4CCN(c5ccccc5F)CC4)cc(NCCO)c1c23	none
COc1ccc(NC(=O)C2CCCN(c3nc4ccsc4c(=O)s3)C2)cc1 (stereo not drawn)	none
Cc1sc2ncnc(NCc3ccc4c(c3)OCO4)c2c1C	none
CC(C)Nc1nc(NCCN(C)C)nc2c1cnn2C	none (no result: CDC25B-CDK2 inh)
CC(=O)N1c2ccc(S(=O)(=O)NC(C(=O)NCCc3sccc3C)C(C)C)cc2CC1C (stereo not drawn)	none (no result: CDC25B-CDK2 inh)

Source: PubChem
